This note sets out measurements from the supplement of paper PMC10127200.

Structures can show the parent of a compound that is named as a salt.

Common to all, as to assay: Euclidean distance of Cell Painting phenotypic profile (signed KS, 77 features) to DMSO centroid (dimensionless distance); 5 or 10 uM (library dependent); higher = stronger phenotypic change vs DMSO (phenoactivity)
Holding throughout (conditions): 48 h

One experiment concerns 786-O. In a few lines:
(§1)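 Five cancer lines, together with a healthy fibroblast line, received library compounds for 48 h at a library-dependent 10 or 5 uM and 0.1% DMSO final. Harmony then derived 77 features from confocal 20X images (9 fields/well) of the stained cells, scoring each as a signed Kolmogorov-Smirnov statistic against same-plate vehicle wells. After plate-position correction, correlation weighting and replicate averaging at the top dose, phenoactivity was taken as each profile's Euclidean distance to the median vehicle profile.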

A further experiment concerns A549. Summed up:
as §1

The subject of the next experiment is DU145. In a few lines: as §1
In another experiment the test system is FB. Summed up: as §1
For the next experiment, the system named is HEPG2. In a few lines: as §1
The test system of a further experiment is OVCAR4. In a few lines: as §1

For `O=C(NCCO[N+](=O)[O-])c1cccnc1` [Nicorandil], the Euclidean distance was found to be 1.26 in the experiment on 786-O; 0.857 in the experiment with A549; 1.26 in the experiment with DU145; 1.09 in the experiment on FB; 0.784 in the experiment on HEPG2; 1.38 in the experiment with OVCAR4.
Turning to `CCC/N=C1\S/C(=C\c2ccc(OC[C@H](O)CO)c(Cl)c2)C(=O)N1c1ccccc1C` [Ponesimod], the Euclidean distance in the experiment on 786-O was 1.96; with A549 it was 1.39; with DU145 it was 0.669; in the experiment with FB, 1; in the experiment on HEPG2, 1.32; in the experiment on OVCAR4 it was 1.26.
For `CC1(C)CCC[C@]2(C)[C@H]3CC(=O)O[C@]3(C)CC[C@@H]12` [Sclareolide], the Euclidean distance in the experiment on 786-O came out at 1.98; in the experiment with A549, 1.52; with DU145, 1.35; with FB, 0.844; with HEPG2, 1.58; in the experiment on OVCAR4 it was 1.36.
For the compound `COc1cc2ncnc(Nc3ccc(Cl)cc3F)c2cc1OC`, the Euclidean distance in the experiment on 786-O was determined as 1.46; in the experiment on A549 it was 1.74; in the experiment on DU145, 1.56; in the experiment with FB, 1.26; in the experiment with HEPG2, 1.51; in the experiment on OVCAR4, 1.01.
Take `CN1CC2c3ccccc3Oc3ccc(Cl)cc3C2C1` (stereo unspecified) [Asenapine maleate]: the Euclidean distance with 786-O turned out to be 1.69; in the experiment with A549 it was 0.991; in the experiment on DU145, 2.6; with FB, 1.59; with HEPG2, 1.28; in the experiment on OVCAR4, 1.51.
As to `CCC[C@H](NC(=O)/C(C#N)=C/c1cccc(Br)n1)c1ccccc1` [Degrasyn (WP1130)], the Euclidean distance in the experiment with 786-O is 5.15; with A549, 4.08; in the experiment with DU145 it was 4.95; in the experiment with FB, 2.59; with HEPG2, 1.66; in the experiment on OVCAR4, 4.93.
Consider `C[C@@H](Oc1ccc2[nH]nc(/C=C/c3cnn(CCO)c3)c2c1)c1c(Cl)cncc1Cl`, for which the Euclidean distance in the experiment with 786-O is 3.17; in the experiment with A549 it was 3.59; with DU145, 3.07; in the experiment on FB, 3.2; in the experiment with HEPG2, 3.02; with OVCAR4 it was 3.82.
Turning to `CC(=O)NS(=O)(=O)c1ccc(N)cc1` [Sulfacetamide Sodium], the Euclidean distance in the experiment on 786-O is 1.12; in the experiment on A549 it was 0.648; in the experiment on DU145, 1.22; with FB, 0.694; in the experiment on HEPG2, 0.673; in the experiment with OVCAR4, 1.05.
As to `CSCC1CN(/N=C/c2ccc([N+](=O)[O-])o2)C(=O)O1` (stereo unspecified) [Nifuratel], the Euclidean distance in the experiment on 786-O worked out at 0.806; with A549, 0.74; in the experiment with DU145 it was 0.807; in the experiment with FB, 0.93; with HEPG2 it was 1.19; in the experiment with OVCAR4, 1.09.
For `NCCCCC(NC(=O)C1CCCN1C(=O)C1CSSCC(N)C(=O)NC(Cc2ccc(O)cc2)C(=O)NC(Cc2ccccc2)C(=O)NC(CCC(N)=O)C(=O)NC(CC(N)=O)C(=O)N1)C(=O)NCC(N)=O` (stereo unspecified) [Lypressin Acetate], the Euclidean distance was 1.39 with 786-O; 0.851 with A549; 1.08 in the experiment on DU145; 1.11 in the experiment with FB; 0.477 in the experiment on HEPG2; 1.48 in the experiment on OVCAR4.
In the case of `Cc1c(-c2ccc(-c3ccccc3F)cc2)nc2ccc(F)cc2c1C(=O)O` [Brequinar], the Euclidean distance was 1.61 in the experiment with 786-O; 1.46 with A549; 0.974 with DU145; 0.698 in the experiment on FB; 1.44 in the experiment on HEPG2; 1.45 in the experiment on OVCAR4.
As to `COc1ccc(C2=N[C@@H](c3ccc(Cl)cc3)[C@@H](c3ccc(Cl)cc3)N2C(=O)N2CCNC(=O)C2)c(OC(C)C)c1` [Nutlin-3], the Euclidean distance in the experiment with 786-O is 1.4; in the experiment with A549, 3.54; with DU145 it was 1.03; with FB, 2.68; with HEPG2 it was 2.58; in the experiment on OVCAR4, 1.17.
Regarding `CCCCC1=NC2(CCCC2)C(=O)N1Cc1ccc(-c2ccccc2-c2nnn[nH]2)cc1` [Irbesartan], the Euclidean distance with 786-O stood at 1.03; in the experiment on A549, 0.928; in the experiment with DU145 it was 0.351; in the experiment with FB, 0.966; in the experiment on HEPG2, 0.777; in the experiment on OVCAR4, 1.79.
`Clc1ccc(CCC(Cn2ccnc2)Sc2c(Cl)cccc2Cl)cc1` (stereo unspecified) [Butoconazole]: the Euclidean distance with 786-O amounted to 1.21; in the experiment on A549, 0.956; with DU145 it was 1.06; in the experiment with FB it was 1.04; in the experiment with HEPG2 it was 1.4; in the experiment with OVCAR4, 1.31.
Consider `C=C1CC[C@@H]2[C@](C)(CO)[C@H](O)CC[C@@]2(C)[C@H]1C/C=C1\C=COC1=O` [Dehydroandrographolide], for which the Euclidean distance in the experiment on 786-O worked out at 1; in the experiment on A549, 0.867; in the experiment with DU145, 0.554; with FB, 0.87; with HEPG2, 0.517; with OVCAR4 it was 1.29.
In the case of `CCn1cc(-c2ccnc3[nH]c(-c4cccc(CN(C)C)c4)cc23)c(-c2ccc(NC(=O)N(C)C)cc2)n1`, the Euclidean distance in the experiment on 786-O came out at 2.56; with A549 it was 2.73; with DU145, 2.29; in the experiment with FB it was 3.38; in the experiment with HEPG2, 2.7; in the experiment on OVCAR4 it was 2.8.
Turning to `CNC(=O)c1ccccc1Sc1ccc2c(/C=C/c3ccccn3)n[nH]c2c1` [Axitinib], the Euclidean distance in the experiment on 786-O is 3.11; in the experiment on A549, 3.76; in the experiment with DU145, 3.18; in the experiment with FB it was 3.27; in the experiment with HEPG2 it was 2.51; with OVCAR4, 3.92.
Take `CC(C)(C)C(=O)Oc1ccc(S(=O)(=O)Nc2ccccc2C(=O)NCC(=O)O)cc1` [Sivelestat (ONO-5046)]: the Euclidean distance in the experiment with 786-O was 0.847; in the experiment on A549 it was 0.693; in the experiment on DU145, 0.861; with FB it was 1.16; with HEPG2, 0.614; with OVCAR4, 0.797.
In the case of `NCCS(=O)(=O)O` [Taurine], the Euclidean distance in the experiment with 786-O worked out at 1.5; in the experiment with A549 it was 0.858; in the experiment on DU145 it was 1.34; in the experiment with FB, 0.921; with HEPG2, 0.768; with OVCAR4 it was 1.35.
Turning to `CC1CCc2cc(F)cc3c(=O)c(C(=O)O)cn1c23` (stereo unspecified) [Flumequine], the Euclidean distance in the experiment with 786-O stood at 1.37; with A549, 0.57; in the experiment with DU145, 1.32; in the experiment with FB, 0.897; with HEPG2, 0.704; with OVCAR4 it was 1.44.
`CC(C)CN(C[C@@H](O)[C@H](Cc1ccccc1)NC(=O)O[C@H]1CCOC1)S(=O)(=O)c1ccc(N)cc1` [Amprenavir]: the Euclidean distance in the experiment on 786-O came to 1.35; in the experiment on A549, 1.29; in the experiment on DU145 it was 1.22; in the experiment with FB, 1.22; with HEPG2, 1.26; in the experiment on OVCAR4, 1.6.
